Compound activity as filed in PubChem BioAssay.
ATXN2 expr inh – inhibitors of ATXN2 expression; HEK-293 ATXN2-luciferase reporter, luminescence, 24 h; Potency, µM (top dose mostly 57 µM), inactives show at the top dose activity change, negative = inhibition, most hits filed as inhibitors; 360,000 compounds, 0.72% hits; further: on the % scale 0 is the no-effect control and ±100 the full control effect; nearly all actives have a fitted effect of over 55% in size
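qHTS (up to 57 uM final) was run with 24 h compound exposure of reporter cells at 37 °C. Each well was multiplexed: SteadyGlo luminescence measured ATXN2-luciferase expression after a fluorogenic Gly-Phe-AFC viability readout (25 uM final).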
HepG2 tox – counter-screen for TGF-b inhibitors: cytotoxicity in HepG2 cells | 410,000 compounds, 0.76% hits | Potency, µM (highest dose often 46.1 µM), inactives show at the top dose activity change, negative = cytotoxicity, actives largely listed as cytotoxic | HepG2 CAGA-GFP viability, ATP luminescence, 18 h
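HepG2 CAGA-GFP cells (1000/well, DMEM with 1% FBS) received compound, then TGF-beta at 500 pg/mL final, and were incubated 18 hours at 37 degrees C. Viability was read by CellTiter-Glo luminescence. Media-only wells were set as complete cell-killing and DMSO as no toxicity.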
S2 tox – cell viability loss in ATXN counter-screen; S2 cells (HEK-293 line with an ATXN2-luciferase reporter) viability, CellTiter-Fluor protease fluorescence, 24 h; Potency, µM (titrated, usually from 56.7 µM), actives largely listed as cytotoxic; 400,000 compounds, 0.49% hits; AID 651635; further: nearly all actives have a fitted effect of over 40% in size
Gal4-VP16 FLuc – Gal4-VP16 reporter inhibition counter-screen; Drosophila S2 Gal4-VP16 UAS-luciferase, luminescence, 20 h; Potency, µM (top dose mostly 53.6 µM), without a hit: top-dose activity, negative = inhibition, hits mostly inhibitors; 310,000 compounds, 3.5% hits;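 further: Gal4-VP16 expression switched on by copper sulfate through the metallothionein promoter; on the % scale 0 is the no-effect control and ±100 the full control effect; nearly all actives have a fitted effect of over 50% in size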
TGFb SMAD3 inh – inhibitors of TGF-b signaling; HepG2 CAGA-GFP TGF-b/SMAD3 reporter, GFP fluorescence, 18 h; TGF-beta stimulated, 500 pg/mL final; Potency, µM (top dose mostly 46.1 µM), inactives show at the top dose activity, negative = inhibition, actives largely listed as inhibitors; 410,000 compounds, 1.2% hits; AID 588855; further: on the % scale 0 is the no-effect control and ±100 the full control effect; nearly all actives have a fitted effect of over 65% in size
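Per well, imaged GFP fluorescence of HEPG2 CAGA-GFP cells gives the signal; cells get compound, then TGF-beta (500 pg/mL final), 18 h at 37 degrees C; %Activity versus -TGF-beta and +DMSO controls.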
RORg inh – ROR gamma (mouse) transcription inhibition | P51450 | Drosophila S2 Gal4-RORgamma UAS-luciferase reporter, 20 h | Potency, µM (titrated, usually from 53.6 µM), without a hit: top-dose activity change, negative = inhibition, usual class: inhibitors | 310,000 compounds, 5.4% hits; further: on the % scale 0 is the no-effect control and ±100 the full control effect; nearly all actives have a fitted effect of over 60% in size
Target sequence (P51450 whole entry, looked up, the tested form may be a part): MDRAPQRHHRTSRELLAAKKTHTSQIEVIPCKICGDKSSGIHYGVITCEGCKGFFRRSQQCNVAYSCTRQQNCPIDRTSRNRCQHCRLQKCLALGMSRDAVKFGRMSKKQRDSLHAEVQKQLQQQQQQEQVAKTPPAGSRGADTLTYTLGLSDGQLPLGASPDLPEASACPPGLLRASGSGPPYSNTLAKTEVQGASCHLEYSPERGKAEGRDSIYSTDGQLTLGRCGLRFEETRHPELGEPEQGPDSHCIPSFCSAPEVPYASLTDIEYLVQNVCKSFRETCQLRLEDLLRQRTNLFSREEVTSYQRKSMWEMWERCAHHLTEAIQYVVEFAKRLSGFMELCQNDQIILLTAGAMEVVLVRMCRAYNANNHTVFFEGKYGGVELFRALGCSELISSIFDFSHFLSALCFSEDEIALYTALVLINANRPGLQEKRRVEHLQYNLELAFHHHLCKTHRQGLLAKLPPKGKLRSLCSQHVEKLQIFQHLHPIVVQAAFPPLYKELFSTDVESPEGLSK
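Schneider cells (Drosophila), stable Gal4 DBD–ROR gamma + UAS-luc; 1 hr cmpd preincubation; Cu2+ induction 700 uM final; 20 hr ambient; luminescence.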
* marks the source's active call; other numbers are inactive results; ! = not confirmed by another sample; [ ] = remark or other dose. Shown are actives, neighbours in structure and some others; about 6.3% of the full set was active somewhere. The call rests on the fitted dose curve; in most records, active means well fitted curve in the direction sought with a large enough effect; inconclusive means small, poorly fitted or top-dose-only effect, or another doubt; inactive means no such curve, though single readings can be large; an effect the other way counts as inactive or inconclusive. Potency means the concentration at half of the fitted maximal effect.

What do the screens show for `CCOc1ccc(NC(=O)c2nc(S(=O)(=O)Cc3ccccc3F)ncc2Cl)cc1`?
HepG2 tox: 6.31µM*; TGFb SMAD3 inh: 3.16µM*

How did COC(=O)c1ccc(/C=C2/SC(=S)N(CCCC(=O)Nc3ccccn3)C2=O)cc1 do in these assays?
ATXN2 expr inh: inconclusive; HepG2 tox: 5.6%; S2 tox: inactive; Gal4-VP16 FLuc: 1.78µM*; TGFb SMAD3 inh: -16.0%; RORg inh: 1.12µM*

Results for COc1ccccc1NC(=S)NC(C)=O ?
ATXN2 expr inh: -11.9%; HepG2 tox: 13.6%; S2 tox: inconclusive; Gal4-VP16 FLuc: -6.4%; TGFb SMAD3 inh: 6.3%; RORg inh: 11.2µM*

Results for COc1ccc(Cl)cc1N=Cc1c(O)cc(C)oc1=O ?
ATXN2 expr inh: 0.3%; HepG2 tox: 7.4%; S2 tox: inactive; TGFb SMAD3 inh: 17.2%

How did CC1(C(=O)NS(=O)(=O)Cc2ccccc2C(F)(F)F)CCN1C(=O)c1ccccc1 (stereo not drawn) do in these assays?
ATXN2 expr inh: 5.9%; HepG2 tox: 1.1%; S2 tox: inactive; TGFb SMAD3 inh: 9.4%

Results for Cc1cc(Nc2cccc(C(F)(F)F)c2)nc2ccc(NC(=O)Cc3ccc(Cl)cc3)cc12 ?
ATXN2 expr inh: 20µM*; HepG2 tox: 10µM*; S2 tox: inactive; TGFb SMAD3 inh: inconclusive

Results for CC(=O)Nc1cnc(NC(=O)c2cccc(F)c2)cc1C ?
ATXN2 expr inh: 1.0%; HepG2 tox: 1.2%; S2 tox: inactive; Gal4-VP16 FLuc: inconclusive; TGFb SMAD3 inh: 15.2%; RORg inh: 3.98µM*

How did CCCC[n+]1ccn(C2=C([O-])c3ccccc3C(=O)/C2=N\S(=O)(=O)c2ccc(Br)cc2)c1 do in these assays?
ATXN2 expr inh: -11.2%; HepG2 tox: -43.7%; S2 tox: inconclusive; Gal4-VP16 FLuc: inconclusive; TGFb SMAD3 inh: 6.31µM*; RORg inh: -43.2%

What do the screens show for `CCN(CC)S(=O)(=O)c1ccc(C)c(NC(=S)N2CCN(Cc3ccc4c(c3)OCO4)CC2)c1`?
ATXN2 expr inh: inconclusive; HepG2 tox: -2.2%; S2 tox: inactive; Gal4-VP16 FLuc: 22.4µM*; TGFb SMAD3 inh: -30.1%; RORg inh: 11.2µM*

What do the screens show for `Cc1ccc(CNc2nc(CN3CCSCC3)nc3ccccc23)o1`?
S2 tox: inactive

How did Cc1ccc2nc(NCc3ccccc3)c3nnnn3c2c1 do in these assays?
HepG2 tox: -73.8%; TGFb SMAD3 inh: 9.8%

How did COc1ccc2ccccc2c1/C=N/NC(=S)NCCN1CCOCC1 do in these assays?
ATXN2 expr inh: -19.0%[11.3 µM]; HepG2 tox: -41.1%; S2 tox: inactive; Gal4-VP16 FLuc: 4.47µM*; TGFb SMAD3 inh: inconclusive; RORg inh: 4.47µM*

What do the screens show for `CC(C)[C@H](CO)N(Cc1cccc(F)c1)c1nc(Nc2cccc(Cl)c2)c2ncn(C(C)C)c2n1`?
ATXN2 expr inh: -11.3%; HepG2 tox: -32.6%; S2 tox: inconclusive; Gal4-VP16 FLuc: -23.4%; TGFb SMAD3 inh: inconclusive; RORg inh: 4.8%

Results for COc1ccc(C(=O)CC(=O)C(=O)Nc2ccc(Cl)cc2)cc1 ?
ATXN2 expr inh: 1.1%; HepG2 tox: -8.7%; S2 tox: inactive; Gal4-VP16 FLuc: 12.6µM*; TGFb SMAD3 inh: 19.8%; RORg inh: 7.08µM*

What do the screens show for `CCOc1ccc(/C(CCC(=O)O)=N/NC(=S)NCCc2ccccc2)cc1`?
ATXN2 expr inh: -21.9%; HepG2 tox: -69.7%; S2 tox: inactive; Gal4-VP16 FLuc: inconclusive; TGFb SMAD3 inh: 12.0%; RORg inh: 7.94µM*

Results for Cc1ccc(S(=O)(=O)N(Cc2cc3ccccc3[nH]c2=O)c2cccc(C)c2)cc1 ?
ATXN2 expr inh: 9.3%; HepG2 tox: -20.1%; S2 tox: inactive; Gal4-VP16 FLuc: -3.8%; TGFb SMAD3 inh: -4.3%; RORg inh: -16.3%

Results for O=C(CCl)N(C/C=C/c1ccccc1)c1ccc2c(c1)OCCO2 ?
ATXN2 expr inh: 1.34µM*; HepG2 tox: -2.5%; S2 tox: 1.34µM*; Gal4-VP16 FLuc: inconclusive; TGFb SMAD3 inh: inconclusive; RORg inh: 12.6µM*

What do the screens show for `S=c1nc(NCc2cccc(Cl)c2)c2ccccc2[nH]1`?
ATXN2 expr inh: 4.5%; HepG2 tox: -16.7%; S2 tox: inactive; Gal4-VP16 FLuc: 8.91µM*; TGFb SMAD3 inh: -16.3%; RORg inh: 3.98µM*

How did CNC(=S)N/N=C(\C)c1ccccc1 do in these assays?
ATXN2 expr inh: 32.1%; HepG2 tox: 53.1%; S2 tox: inactive; Gal4-VP16 FLuc: 15.8µM*; TGFb SMAD3 inh: inconclusive; RORg inh: 3.98µM*

How did CC(=O)N[C@@H](CCC(N)=O)C(=O)O do in these assays?
ATXN2 expr inh: 5.4%; S2 tox: inactive

How did COc1ccc(OC)c(S(=O)(=O)Nc2ccc(O)c3ccccc23)c1 do in these assays?
ATXN2 expr inh: inconclusive; HepG2 tox: -87.4%; Gal4-VP16 FLuc: 3.6%[0.365 µM]; TGFb SMAD3 inh: inconclusive; RORg inh: 10µM*

How did Nc1cc(-c2ccc(Br)cc2)[nH]n1 do in these assays?
ATXN2 expr inh: 6.6%; HepG2 tox: -14.6%; S2 tox: inactive; Gal4-VP16 FLuc: inconclusive; TGFb SMAD3 inh: -1.0%; RORg inh: 13.4%

How did O=C(COc1ccc(Cl)cc1Br)NCC(c1ccco1)N1CCCC1 (stereo not drawn) do in these assays?
ATXN2 expr inh: -3.8%; HepG2 tox: -30.7%; S2 tox: inactive; TGFb SMAD3 inh: inconclusive

Results for Clc1ccccc1C(c1ccccc1)(c1ccccc1)n1ccnc1 ?
ATXN2 expr inh: inconclusive; HepG2 tox: 20µM*; S2 tox: inconclusive; Gal4-VP16 FLuc: inconclusive; TGFb SMAD3 inh: inconclusive; RORg inh: 6.31µM*!

What do the screens show for `Cc1ccc2c(-c3ccc([N+](=O)[O-])cc3)cc(=O)[nH]c2c1`?
ATXN2 expr inh: -4.4%; HepG2 tox: -12.0%; S2 tox: inactive; Gal4-VP16 FLuc: 1.7%; TGFb SMAD3 inh: -13.6%; RORg inh: 30.0%
